Reference: the OligoGym collection

Molecular target: UQCRQ
Assay: pooled miR-30 sensor sort-seq; sequence = guide strand
Details: shRNA

Row | Sequence | sensor-assay potency score (higher = more potent)
1 | TCCTTTAGTGAAGACGTGCGGA | -0.407
2 | TATTGTGTCTTTGAGACACTAC | -0.42
3 | TCGAACGGTGACAAGCTGTAGC | -0.337
4 | TAAAACACTACAAACTGCGGCA | 0.151
5 | TCGAACTCTTCAGTCCCCCATG | -1.13
6 | ATAAAACACTACAAACTGCGGC | 0.284
7 | TGCTCGAACGGTGACAAGCTGT | -0.735
8 | AACGGTGACAAGCTGTAGCTGA | 0.0218
9 | TGGATCTCTCGAACTCTTCAGT | -0.739
10 | TTCTTCCTCTTGGATCTCTCGA | -0.853
11 | TGTAGCTGATCACATGCCGCAT | -0.74

Molecular target: USO1
Assay: as above
Details: shRNA

Row | Sequence | sensor-assay potency score (higher = more potent)
12 | TAGGATAGTACAAAGCTGCTGC | 0.88
13 | TACCAATACACGAACAAGCTGT | 0.107
14 | TACACGAACAAGCTGTAGCATT | -0.757
15 | TTATAGTCTCGGTCTCTCCTTG | 0.0783
16 | TAAAATAATTTGTTGCACCTGA | 0.172
17 | TTTTAATGTAGAAACCTGCTGC | 0.733
18 | TATATTATATAGTATGTCCAAA | -1.01
19 | TTTCTGATCTTGATCGGCCAAG | -1.48
